Vif inh = HIV Vif self-association inhibitors, primary screen, imaging, HEK293T, single point. inhibition, % at 7.49 µM. HEK293T cells, Vif self-association by quenched fluorescence, 24 h. actives 0.35% (n = 340,000); in the data active = inhibition above about 50%, passing the limit was not always enough; inconclusive = no clear call, values can overlap the other calls; inactive = below about 31%
PvdQ inh = P. aeruginosa PvdQ acylase inhibitors, primary screen, biochemical, fluorescence, plate reader and imaging, single point. purified PvdQ acylase. inhibition, % at 10 µM. actives 0.063% (n = 340,000); in the data active = inhibition above about 30%, passing the limit was not always enough; inconclusive = no clear call, values can overlap the other calls;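 also: 0% = vehicle neutral wells and 100% = reference inhibitor wells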
Wnt act = Wnt/beta-catenin pathway activators, primary screen, cell-based, plate reader, single point; activation, % at 9.35 µM; actives 1.2% (n = 300,000); Wnt/beta-catenin reporter cell assay, activator; in the data active = activation above about 30%, passing the limit was not always enough; inconclusive = no clear call, values can overlap the other calls;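 also: 0% = neutral control wells and 100% = positive control wells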
esBAF inh = Bmi1 luciferase reporter increase in mESCs, primary screen, esBAF inhibitor project, mouse ES cells, Bmi1 luciferase knock-in, single point; actives 2% (n = 350,000); reporter increase, % at 12.5 µM; 24 h; 100% = twice the neutral-well signal; in the data active = activation above about 40%; inconclusive = no clear call, values can overlap the other calls;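 also: 0% = median of the plate's neutral control wells and 100% = double that signal; a rise in the Bmi1 reporter signal indicates esBAF inhibition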
MITF act = activators of MITF-driven TRPM1 promoter reporter, primary screen, cell-based, SK-MEL-5, luciferase, single point. SK-MEL-5 TRPM1-promoter luciferase, 24 h; % of positive control, neutral wells = 0. activation, % at 12.5 µM. actives 0.75% (n = 300,000). AID 588334, 2011;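 active = mean activation of at least 80% with every replicate also reaching 80%; inconclusive = mean reaches 80% but some replicate falls short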;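 also: 0% = neutral control wells and 100% = parthenolide positive control wells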
Glyco luc inh = increase of ERlucT glycosylation luciferase signal, primary screen, N-linked glycosylation inhibitor project, D54 ERlucT cells, luminescence, set 2. D54 ERlucT glycosylation luciferase reporter, 24 h; percent of 100 nM tunicamycin response. reporter increase, % at 12.5 µM. actives 0.23% (n = 360,000). AID 588692, 2011;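 active = mean luciferase reporter signal, scaled so untreated is 0 and the glycosylation-blocking control 100, at or above a set limit in every replicate; inconclusive = mean reaches the limit but not every replicate does; inactive = mean below the limit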;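 also: luciferase carries N-glycosylation sites so blocking glycosylation raises the light; 0% = median of neutral control wells and 100% = median of 100 nM tunicamycin wells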
The depositor's hits bear a star; ? = inconclusive; . = no result given; ! = a repeat was not active. Most compounds without a hit are left out; they make up all but 2.9% or so of the library.

SMILES	Vif inh	PvdQ inh	Wnt act	esBAF inh	MITF act	Glyco luc inh
Cc1cc(C)c2c(N)c(C(=O)N/N=C/c3ccccc3)sc2n1	-0.1	-4.4	46.9*	45.8*	.	-2.0
Cc1ccc(S(=O)(=O)N(C)C[C@@H]2Oc3c(NC(=O)Nc4ccc(F)cc4)cccc3C(=O)N([C@@H](C)CO)C[C@@H]2C)cc1	.	.	.	-1.7	.	.
C/C(=N\NC(=O)c1cccc(S(=O)(=O)Nc2cccc(Cl)c2)c1)c1cccs1	-2.5	-9.7	-3.6	-3.1	2.6	-0.4
CCC(=O)N1CCN(c2nc3ccc(Br)cc3s2)CC1	-4.4	-8.2	20.4	74.8*	70.7	-0.7
O=C(Nc1nnc(C23CC4CC(CC(C4)C2)C3)s1)c1ccco1	3.1	-18.4	41.2*!	31.2	77.9	2.2
CC(=O)c1cccc(-c2ccnc3c2CC(C(=O)NCc2ccc(F)c(F)c2)O3)c1 (stereo unspecified)	8.2	.	1.0	-20.6	.	34.5*
CC(C)CN1CCC(=O)N(CCSc2ccccc2)CC1	3.4	12.3	42.1*	6.5	73.2	-6.3
COC(=O)C1=C(Nc2ccccc2NC(=O)CCCC(=O)O)CSC1	-5.4	-0.7	2.9	.	.	1.4
COCCn1c(C)cc(/C=C2\NC(=S)N(C)C2=O)c1C	10.8	-4.4	-1.2	.	18.9	1.1
CCOC(=O)C1=C(O)/C(=C/c2cn(CC(=O)NCC3CCCO3)c3ccccc23)SC1=Nc1ccc(C)cc1 (stereo unspecified)	94.1*	11.7	.	.	-88.1	-3.2
O=C1c2ccccc2NC(c2ccc(-c3cccc(F)c3)o2)N1O (stereo unspecified)	-4.1	-7.2	45.7*	84.4*	?	-0.8
COc1cc(C2c3cc4c(cc3OC(NNC(N)=S)C2C)OCO4)cc(OC)c1OC (stereo unspecified)	56.0*	9.0	-21.5	-19.7	-42.0	10.6
Cc1nnc(Oc2ccccc2)c2ccccc12	1.3	23.0	3.7	18.1	36.2	0.8
Cn1c(-c2cc3ccc(OC(=O)C(C)(C)C)cc3oc2=O)nc2ccccc21	-9.1	6.2	34.4*	22.3	54.5	-0.3
Nc1nc(Nc2ccccc2F)sc1C(=O)c1ccccc1	8.9	-5.1	35.3*	.	100.2*	-6.3
O=C(CC1CCCCC1)Nc1nc2ccccc2s1	-2.5	0.2	25.5	.	62.9	-5.5
CCCC(=O)N1CCN(c2ccc(NC(=O)c3ccco3)cc2)CC1	3.3	-0.5	3.3	4.0	4.5	-1.5
O=C(Nc1ccc2ccccc2c1)c1ccccc1[N+](=O)[O-]	1.6	-8.9	24.3	50.6*	31.7	2.6
CCN(CC)c1ccc(NC(=O)C2CC3CCC2C3)cc1 (stereo unspecified)	-52.6	-7.2	.	47.7*	58.0	-1.5
CN=C1S/C(=C\c2ccc(Cl)cc2)C(=O)N1C	9.5	13.8	1.1	6.0	8.9	0.5
CCOC(=O)CC1COCCN1C(=O)c1ccc2oc(Cc3ccccc3)nc2c1 (stereo unspecified)	-5.2	1.9	15.2	51.8*	?	0.9
COc1ccc(-c2nc3ccccc3s2)cc1	2.7	67.3*	4.7	.	-22.4	-16.6
Cc1ccc(S(=O)(=O)N[C@@H](Cc2ccccc2)C(=O)N2CCC(C(=O)N[C@@H](CCC(N)=O)C(=O)O)CC2)cc1	59.0*	-5.5	0.4	3.0	3.7	0.5
O=C(C[C@@H]1C=C[C@@H](NC(=O)c2cccc(F)c2)[C@H](CO)O1)NCc1ccc(Oc2ccccc2)cc1	.	.	.	5.7	.	.
CN1CCC(NC(=O)NC2CCCCC2)CC1	-6.2	-13.9	2.9	0.9	8.2	1.2
SMILES	Vif inh	PvdQ inh	Wnt act	esBAF inh	MITF act	Glyco luc inh
O=C(Nc1nc2ccccc2s1)NC1CCCCC1	-3.9	5.8	42.5*	.	86.2*	-10.0
CCn1c(SC(C)C(=O)NC2CCCC2)nc2cc(S(N)(=O)=O)ccc21 (stereo unspecified)	?	-0.9	47.6*	-4.6	-9.3	4.3
CC1CCN(Cc2nc(-c3ccccc3)no2)CC1	-5.4	-6.5	.	54.9*	.	-3.0
O=C(c1cc(-c2ccccc2Cl)nc2ccccc12)N1CCC1	?	-4.5	0.1	.	6.6	0.1
COCCn1c(C)cc(/C=C2/SC(=O)N(C(C)C(=O)OC)C2=O)c1C (stereo unspecified)	-9.8	-3.9	-2.1	66.0*	97.1*	-8.6
N#CCC(=O)N/N=C\c1ccc(OC/C=C/c2ccccc2)cc1	3.6	8.3	27.3	11.1	122.3*	0.3
CCCCOC(=O)Nc1ccc(C(=O)OC)cc1	-3.7	-11.2	52.7*	78.6*	63.5	-0.8
COc1ccc(-c2coc3cc(OC(=O)N4CCOCC4)ccc3c2=O)cc1	-12.8	-2.2	6.2	39.5	40.2	-3.0
N#Cc1ccc(N2Cc3ccccc3C2=NC(=O)c2cccs2)cc1	4.6	2.4	18.0	.	32.7	-2.1
COc1ccc(OCc2cc(C(=O)N3C[C@@H](C)O[C@@H](C)C3)no2)c(Cl)c1	-4.1	-4.4	13.4	42.4*	70.2	7.7
COc1cc(C=O)ccc1OCc1ccc(Cl)nc1	0.2	5.9	37.9*	63.1*	64.1	-3.9
COc1ccccc1CN1[C@H](CO)[C@H]2c3ccccc3N(C(=O)c3ccncc3)C[C@H]21	.	.	.	-7.4	.	.
O=C(NC1=NCCS1)c1ccc(OCC2CCCO2)cc1 (stereo unspecified)	-5.2	-0.4	39.7*	-3.3	27.9	-6.4
CCC(=O)N1C[C@H](C)[C@H](OC)CN(C)C(=O)c2ccc(NC(=O)c3cc(C)on3)cc2OC[C@H]1C	.	.	.	-5.0	.	.
CN1CCCN(C(=O)c2cc(-c3cccc4ccccc34)nc3ccccc23)CC1	0.8	-3.1	46.8*	-3.5	7.9	-0.9
Cc1ccc(Nc2nnc(SCC(=O)Nc3cccc(S(=O)(=O)N4CCCCC4)c3)s2)cc1	-14.1	14.7	1.7	.	46.8	-3.9
C[C@@H]1CN([C@H](C)CO)C(=O)c2cc(C#Cc3ccccn3)cnc2O[C@H]1CN(C)CC1CCCC1	.	.	.	1.2	.	.
Cc1ccc(CNc2nc(C)cs2)cc1	-0.3	11.5	27.3	45.8*	143.1*	-5.0
N/C(=N\OC(=O)c1ccc([N+](=O)[O-])cc1)c1ccc(Br)cc1	-0.7	-10.0	15.7	34.1	.	-1.8
COc1ccc(C(=O)OCc2cc(=O)oc3cc(C)ccc23)cc1S(=O)(=O)N1CCOCC1	.	.	3.1	16.8	.	1.0
COc1ccc(C(=O)N[C@H](C(=O)Nc2nc3ccccc3[nH]2)C(C)C)cc1	-4.1	-4.5	-1.1	0.4	-1.3	4.1

Source: PubChem BioAssay
